Test results reported in ChEMBL document CHEMBL4808148, “HDAC6 screening dataset using tau-based substrate in an enzymatic assay yields selective inhibitors and activators” (2021).
Hit rate of the full screen: of about 5,600 compounds, about 390 (7%) showed an effect of 50% or more. The sample holds strong results, similar compounds and a random draw of the others, so the mix is not that of the screen.

target: T1, Protein deacetylase HDAC6 (Homo sapiens) (UniProt Q9UBN7); settings: at 10 µM
T1 sequence (whole entry): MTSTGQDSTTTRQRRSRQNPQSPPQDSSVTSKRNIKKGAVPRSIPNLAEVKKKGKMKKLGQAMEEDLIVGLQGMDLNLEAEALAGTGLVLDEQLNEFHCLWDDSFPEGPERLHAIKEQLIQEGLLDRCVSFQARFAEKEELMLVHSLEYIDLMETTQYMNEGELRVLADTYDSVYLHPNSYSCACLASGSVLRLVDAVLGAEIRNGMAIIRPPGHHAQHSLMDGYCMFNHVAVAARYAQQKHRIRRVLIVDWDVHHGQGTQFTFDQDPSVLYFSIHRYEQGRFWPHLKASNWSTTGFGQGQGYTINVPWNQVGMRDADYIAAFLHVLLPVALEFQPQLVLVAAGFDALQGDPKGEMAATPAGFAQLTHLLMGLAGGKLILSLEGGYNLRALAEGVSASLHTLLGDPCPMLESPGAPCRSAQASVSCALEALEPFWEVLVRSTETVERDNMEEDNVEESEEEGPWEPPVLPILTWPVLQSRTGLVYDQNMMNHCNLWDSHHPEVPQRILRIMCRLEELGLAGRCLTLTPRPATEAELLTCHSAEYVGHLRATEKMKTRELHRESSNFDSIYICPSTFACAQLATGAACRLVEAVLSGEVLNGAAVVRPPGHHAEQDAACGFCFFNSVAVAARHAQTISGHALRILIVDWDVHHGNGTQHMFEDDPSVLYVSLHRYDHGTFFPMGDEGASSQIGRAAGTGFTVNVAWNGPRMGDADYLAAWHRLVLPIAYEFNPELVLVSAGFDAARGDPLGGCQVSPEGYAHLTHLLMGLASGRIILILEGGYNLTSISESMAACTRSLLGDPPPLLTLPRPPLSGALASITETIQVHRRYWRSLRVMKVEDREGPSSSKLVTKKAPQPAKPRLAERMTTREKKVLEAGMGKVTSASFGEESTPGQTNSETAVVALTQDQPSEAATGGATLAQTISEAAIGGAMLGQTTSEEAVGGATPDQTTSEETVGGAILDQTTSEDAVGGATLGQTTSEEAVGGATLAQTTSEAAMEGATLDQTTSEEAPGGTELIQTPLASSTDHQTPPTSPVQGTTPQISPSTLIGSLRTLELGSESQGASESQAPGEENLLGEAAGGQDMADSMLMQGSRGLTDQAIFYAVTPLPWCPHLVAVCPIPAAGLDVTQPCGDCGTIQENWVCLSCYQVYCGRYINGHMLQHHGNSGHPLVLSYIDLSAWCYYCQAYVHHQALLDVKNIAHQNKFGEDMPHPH

Q: With `CN1CCN(CCCCN2C(=O)CN(/N=C/c3ccc(-c4ccc(Cl)cc4)o3)C2=O)CC1` as the molecule, how does the inhibition read?
A: The inhibition was -7.57%.

Q: `CCCCc1nn(-c2ccccc2C(F)(F)F)c(=O)n1Cc1ccc(-c2ccccc2S(=O)(=O)NC(=O)c2sccc2C)cc1` was tested. Which inhibition did it give?
A: Its inhibition is 30.6%.

Q: `C[C@@H](c1nc(-c2ccc(C#N)cc2)cs1)[C@](O)(Cn1cncn1)c1cc(F)ccc1F` was tested. Which inhibition did it give?
A: The inhibition was 13.7%.

Q: For `COc1ccc(Cl)cc1NC(=O)Nc1cc(C)nc2ccccc12`, which inhibition is on record?
A: The inhibition was 16.6%.

Q: With `Cc1ccccc1/N=N/c1ccc(NC(=O)c2ccnn2C)c(C)c1` as the molecule, how does the inhibition read?
A: The inhibition was 36.7%.

Q: For `Nc1ncnc2[nH]nc(Nc3ccc(F)cc3)c12`, which inhibition is on record?
A: The inhibition was 17.6%.

Q: Which inhibition does the source give for `O=c1[nH]nc2c3c(cccc13)N=C(CN1Cc3ccccc3C1)N2` here?
A: The inhibition was -8.46%.

Q: Which inhibition does the source give for `COc1ncc2cc(C(=O)Nc3cc(C(=O)NCc4cccc(Cl)c4)ccc3Cl)c(=O)[nH]c2n1` here?
A: Its inhibition is 4.52%.

Q: `Nc1nnc(Sc2ncc([N+](=O)[O-])s2)s1` was tested. Which inhibition did it give?
A: The inhibition was 34.9%.

Q: For `CNCCC=C1c2ccccc2C=Cc2ccccc21`, which inhibition is on record?
A: The inhibition was 15.7%.

Q: For `CC1(C)Oc2ccc(C#N)cc2[C@@H](N2CCCC2=O)[C@@H]1O`, which inhibition is on record?
A: The inhibition was -9.16%.

Q: With `COc1nccc(-c2c(-c3ccc(F)cc3)ncn2[C@H]2CC[C@H](O)CC2)n1` as the molecule, how does the inhibition read?
A: Its inhibition is -0.9%.

Q: Which inhibition does the source give for `CC(C(=O)O)c1ccc2c(c1)CC(=O)c1ccccc1S2` (stereo unspecified) here?
A: Its inhibition is -3.14%.

Q: Which inhibition does the source give for `O=C1NC(=O)c2cc(Nc3ccc(F)cc3)c(Nc3ccc(F)cc3)cc21` here?
A: The inhibition was 41.3%.

Q: For `COc1ccc2cc([C@H](C)C(=O)O)ccc2c1`, which inhibition is on record?
A: Its inhibition is -2.33%.

Q: How did the inhibition turn out when `O=C(Cc1ccc(-c2ccccc2)cc1)Nc1ccccn1` was run?
A: The inhibition was 56.6%.

Q: With `NC(=O)OCC(O)COc1ccc(Cl)cc1` (stereo unspecified) as the molecule, how does the inhibition read?
A: The inhibition was 47.1%.

Q: How did the inhibition turn out when `C[C@@H](O)[C@H]1C(=O)N2C(C(=O)O)=C(S[C@@H]3CN[C@H](C(=O)Nc4cccc(C(=O)O)c4)C3)[C@H](C)[C@H]12` was run?
A: The inhibition was 29.2%.

Q: Which inhibition does the source give for `COc1ccc(S(=O)(=O)Nc2c(C)cc(C)cc2C)cc1` here?
A: Its inhibition is -8.52%.

Q: Which inhibition does the source give for `Oc1nc(O)c2nc(O)[nH]c2n1` here?
A: The inhibition was 12.1%.

Q: For `CN1C(=O)/C(=C2/C(=O)Nc3ccccc32)c2ccccc21`, which inhibition is on record?
A: The inhibition was 32.9%.

Q: For `COc1ccc(CNC(=O)c2cc(-c3cncc(C)c3)ncc2-c2nccs2)nc1OC`, which inhibition is on record?
A: The inhibition was 8.47%.

Q: For `c1ccc(-c2ccc(CNc3nc(-c4ccccn4)nnc3-c3ccccc3)cc2)cc1`, which inhibition is on record?
A: Its inhibition is 58.9%.

Q: How did the inhibition turn out when `COc1ccccc1S(=O)(=O)Nc1ccc2c(c1)CN(C)C(=O)N2` was run?
A: The inhibition was -9.44%.

Q: With `Cc1cc(Cl)ccc1OCCCC(=O)NO` as the molecule, how does the inhibition read?
A: Its inhibition is 98.5%.

Q: `C[N+](C)(C)NCCC(=O)[O-]` was tested. Which inhibition did it give?
A: The inhibition was 17.8%.

Q: For `COc1ccccc1N1CCN(CCn2c(=O)[nH]c3c([nH]c4ccccc43)c2=O)CC1`, which inhibition is on record?
A: The inhibition was 3.49%.

Q: How did the inhibition turn out when `O=C1C(O)=C(O)C(=O)C(O)=C1O` was run?
A: The inhibition was 1.19%.

Q: For `O=C(c1ccc(-c2ccc(Cl)cc2)o1)N(Cc1ccccn1)c1ccc(N2CCNCC2)cc1`, which inhibition is on record?
A: Its inhibition is 9.26%.

Q: `COc1cc2nccc(Oc3ccc(NC(=O)Nc4ccc(F)cc4F)c(F)c3)c2cc1OC` was tested. Which inhibition did it give?
A: Its inhibition is 10.8%.

Q: `CSc1ccc2c(c1)N(CCC1CCCCN1C)c1ccccc1S2` (stereo unspecified) was tested. Which inhibition did it give?
A: The inhibition was 21.9%.
